Compound activity deposited in PubChem BioAssay by National Center for Advancing Translational Sciences (NCATS).
GLS inh: glutaminase GLS (human) inhibition; O94925; Potency, µM (top dose mostly 45.5 µM), for the others: top-dose activity change, negative = inhibition, usual class: inhibitors; GLS enzymatic activity, qHTS titration; 0.21% of 410,000 active; also: % is scaled to controls: 0 for no effect and ±100 for the full control effect
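Two-point fluorescence kinetic (t0, 30 min RT) for hKGA; glutamate detected via glutamate oxidase–HRP–Amplex Red. Substrate: 1 mM L-glutamine solution; buffer 45 mM KH2PO4, pH 8.2.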
JMJD2A Tudor: blocks the human JMJD2A Tudor domain | Potency, µM (doses to about 114 µM), for inactives: top-dose activity change, negative = inhibition, usual class: inhibitors | 4.4% of 390,000 active | AlphaScreen JMJD2A-Tudor / H3K4me3 peptide binding | AID 504339 | O75164; also: % is scaled to controls: 0 for no effect and ±100 for the full control effect; nearly all actives have a fitted effect of over 50% in size
G9a block: inhibitors of human histone lysine methyltransferase G9a; Q96KQ7; G9a H3K9 monomethylation, AlphaScreen, 2 h; Potency, µM (top dose mostly 102 µM), without a hit: at the top dose activity, negative = inhibition, hits mostly inhibitors; 8.8% of 350,000 active; AID 504332; also: % is scaled to controls: 0 for no effect and ±100 for the full control effect; nearly all actives have a fitted effect of over 75% in size
Target sequence (Q96KQ7 913-1193 limits assumed): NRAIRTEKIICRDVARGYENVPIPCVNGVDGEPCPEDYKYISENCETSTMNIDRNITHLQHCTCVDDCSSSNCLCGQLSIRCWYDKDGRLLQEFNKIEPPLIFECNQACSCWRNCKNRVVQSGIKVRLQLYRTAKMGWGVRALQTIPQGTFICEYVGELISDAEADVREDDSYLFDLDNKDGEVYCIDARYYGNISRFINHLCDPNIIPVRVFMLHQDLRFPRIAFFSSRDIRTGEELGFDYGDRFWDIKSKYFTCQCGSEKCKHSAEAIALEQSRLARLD
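Step 1: enzyme (final 20 nM) with compound, 15 min RT. Step 2: substrate peptide 500 nM and SAM 20 uM, 2 h RT. Step 3: anti-H3K9me1 antibody and AlphaScreen beads, 10 min, then plate read.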
HP1b chromo inh: inhibitors of HP1-beta chromodomain binding to methylated histone tails. P83916. AlphaScreen HP1-beta / biotin-H3K9me3 peptide binding. Potency, µM (series often up to 114 µM), for inactives: at the highest dose activity change, negative = inhibition, usual class: inhibitors. 0.56% of 390,000 active. AID 540317; also: nearly all actives have a fitted effect of over 70% in size
Target sequence (P83916 whole entry, looked up): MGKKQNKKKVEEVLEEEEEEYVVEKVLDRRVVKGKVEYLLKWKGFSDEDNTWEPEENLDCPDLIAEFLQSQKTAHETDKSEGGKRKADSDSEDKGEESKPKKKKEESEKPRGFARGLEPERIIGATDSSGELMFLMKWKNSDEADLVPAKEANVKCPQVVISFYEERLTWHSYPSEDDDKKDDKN
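HP1-beta protein (50 nM final) preincubated 30 min at room temperature with biotinylated H3(1-18)K9me3 peptide (50 nM) in PBS pH 7.4, 0.01% Tween-20, then compound added for 30 min. AlphaScreen streptavidin donor/nickel chelate acceptor beads (10 ug/mL final), 30 min dark, luminescence read.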
BAZ2B block: BAZ2B (human) inhibition; 4.4% of 360,000 active; Potency, µM (doses to about 114 µM), inactives show at the highest dose activity change, negative = inhibition, most hits filed as inhibitors; AID 504333; AlphaScreen BAZ2B-H3K14Ac peptide displacement; Q9UIF8; also: % is scaled to controls: 0 for no effect and ±100 for the full control effect; nearly all actives have a fitted effect of over 60% in size
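Inhibition is scored as reduced AlphaScreen emission. The BAZ2B/b-H3(5-23)K14Ac complex (50 nM each) in PBS pH 7.4, 0.01% Tween-20 meets compound (up to 110 uM) for 30 min at RT before bead addition.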
Numbers without * were called inactive; ? = inconclusive; / = not tested or not shown; ! = repeats disagree; [ ] = remark or other dose. Sampled rows, rich in hits. Any-hit rate of the full collection: about 10%. Calls follow the shape of the dose curve; as a rule, active = well fitted curve in the direction sought with a large enough effect; inconclusive = small, poorly fitted or top-dose-only effect, or another doubt; inactive = no such curve, though single readings can be large; an effect the other way counts as inactive or inconclusive. Potency is read from the fitted curve at half-maximal effect.

SMILES | GLS inh | JMJD2A Tudor | G9a block | HP1b chromo inh | BAZ2B block
COc1ccc(CN2CCN(C(=O)c3cccc4ccccc34)CC2)cc1Br | -0.9% | 17.8µM* | 28.2µM* | -16.9% | 50.1µM*
C/C(CCC(=O)OC[C@H]1O[C@H](C#Cc2ccccc2)C=C[C@@H]1Oc1ccc(C)cc1)=N\O[C@@H](C)CN1CCCCc2nc(C)c(C)cc21 | / | / | 35.5µM* | / | -36.8%
COc1ccc(OC)c(C(O)c2coc3ccc(O)c(CN(C)C)c23)c1 (centres undefined) | 9.7% | -19.6% | ? | 21.7% | -19.7%
CCC(C)C(=O)Nc1nnc(SCC(=O)Nc2ccccc2F)s1 (centres undefined) | -2.2% | 5.0% | -6.0%[59 µM] | 16.0% | -24.1%
Cc1ccc(CC(=O)Nc2ccc(F)c([N+](=O)[O-])c2)cc1C | -2.0% | -12.1% | -2.1% | 35.7% | ?
CCOc1cc(S(=O)(=O)NC2CCCCC2)ccc1F | -11.4% | -4.2% | -3.8%[12.7 µM] | 13.0% | -0.4%
COc1ccc(S(=O)(=O)Cc2ccc(C(=O)NCc3ccccn3)o2)cc1 | -0.9% | -0.7% | ? | 47.8% | -0.4%
C/C(=N\Nc1cccc(C(F)(F)F)c1)c1ccc(O)cc1 | ? | 44.7µM* | 8.91µM* | ? | ?
CC1CCCCC1NCC(=O)Nc1ccccc1-c1ccccc1 (centres undefined) | -4.1% | -13.0%[11.4 µM] | 6.31µM* | -13.7% | ?
CCCOc1ccc(-c2cc(C(F)(F)F)c(C#N)c(SCCC(=O)O)n2)cc1 | 7.2% | 79.4µM* | -6.3%[59 µM] | -17.3% | ?
CC(=O)C1=C(O)C(=O)N(CCCn2ccnc2)C1c1ccc(Br)cc1 (centres undefined) | 3.8% | -18.1% | ? | 23.9% | ?
COc1cccc(/C=N/NC(=O)c2cc(-c3cccn3C)n[nH]2)c1 | 23.7% | -33.8% | -16.4%[59 µM] | ? | ?
O=C(NC(Cc1ccccc1)C(=O)NC(Cc1ccccc1)C(=O)O)c1ccccc1 (centres undefined) | 2.0% | -4.7%[57.1 µM] | 28.2µM* | 12.4% | ?
COC(=O)c1ccccc1-n1cc2c(c1-c1cccc(C)c1)c(=O)n(C)c(=O)n2C | -8.3% | -24.3% | 7.94µM* | 16.2% | -12.7%
CCCCCCCCCCC[N+](C)(C)CC/C=C1/c2ccccc2Sc2ccc(Cl)cc21 | ? | ? | 35.5µM* | 12.2% | -22.9%
COC(=O)C1=C(NC(=O)c2cccs2)CCS1 | / | / | 52.0%[12.7 µM] | / | -3.0%
CN1CCN(Cc2nc3ccccc3c(=O)n2Cc2nc(-c3ccc4ccccc4c3)cs2)CC1 | -16.4% | ? | ? | ? | ?
O=C(O)COc1ccccc1C(Nc1ccccn1)c1cc(Cl)c2cccnc2c1O (centres undefined) | -10.8% | 79.4µM* | 7.94µM* | ? | 39.8µM*
COc1ccc(C(=O)NCCN2CCN(C(=O)c3ccc(OC)cc3)CC2)cc1 | 2.5% | -11.8% | 49.5% | 18.4% | -11.5%
Cc1ccc2cc(C3CC(c4ccco4)=NN3S(=O)(=O)c3ccccc3)c(Cl)nc2c1 (centres undefined) | 10.9% | -22.7% | 50.1µM* | 17.7% | -37.8%
O=c1oc2ccccc2c(O)c1C=Nc1cccnc1 | -17.4% | ? | 50.1µM* | -11.6% | -23.3%
COc1ccc(C(=O)CN2C(=O)c3ccccc3S2(=O)=O)cc1Br | -2.6% | -29.0% | 50.1µM* | -2.3% | -17.7%
COc1ccc(CCNc2nc(=S)[nH]c3cc(OC)c(OC)cc23)cc1OC | -13.9% | ? | ? | 24.8% | -0.9%
O=C(NC(=S)Nc1ccc2cn[nH]c2c1)c1ccccc1 | 1.0% | -7.6% | 44.7µM* | 18.0% | -1.7%
CC1=C(C(=O)Nc2ccc(C)cc2C)C(c2ccccc2[N+](=O)[O-])n2ncc(C(=O)Nc3ccccc3)c2N1 (centres undefined) | -9.8% | ? | 7.08µM* | -5.2% | -13.1%[57.1 µM]
SMILES | GLS inh | JMJD2A Tudor | G9a block | HP1b chromo inh | BAZ2B block
O=C(COC(=O)CNC(=O)C1CCCCC1)NCc1ccc(Cl)cc1 | -1.5% | -17.6% | / | 20.6% | /
N#Cc1c2c(c(=S)n(-c3ccccc3)c1N)CCCC2 | 2.0% | -21.2% | 8.91µM* | 0.9% | ?
Cc1ccc2c(c1)NC(=O)CC(c1ccccc1)=N2 | -2.0% | -10.6% | -6.3%[59 µM] | 16.3% | 10.9%
CC(=O)Sc1nc(-c2ccccc2)[nH]c1S(=O)(=O)c1ccc(C)cc1 | ? | 12.6µM* | 2.24µM* | ? | ?
Cc1nc2ccccc2n1CCc1nc2c3ccccc3nc(=S)n2[nH]1 | -2.6% | 63.1µM* | 14.1µM* | 15.2% | -3.3%
COc1ccccc1CNC(=O)c1cccn1-c1nnc(N2CCCCC2)s1 | -10.9% | -8.1% | -26.2%[59 µM] | -3.6% | ?
COC(=O)C1=C(O)/C(=C/c2ccc(OCC(=O)Nc3ccc(OC)cc3)cc2)N=C1C | -4.9% | / | / | / | /
c1ccc2oc(-c3csc(N4CCOCC4)n3)cc2c1 | -18.0% | -15.8% | 39.8µM* | -5.4% | -30.5%
Cc1ccc(C(=O)Cn2ncsc2=N)cc1 | 0.4% | -16.9% | ? | 15.4% | -32.6%
COc1ccc(-n2cccc2/C=C2\C(=N)N3N=C(C(C)C)SC3=NC2=O)cc1 | 2.8% | -24.5% | ? | -5.3% | ?
COc1ccc(CCNC(=O)c2cc(S(=O)(=O)N3CCOCC3)ccc2F)cc1 | 0.9% | 0.7% | 2.0%[2.33 µM] | 22.6% | 1.8%
O=C(N/N=C/c1ccccc1)c1n[nH]c2c1CCCC2 | 9.2% | -10.5%[11.4 µM] | 2.6% | 29.1% | -15.3%
O=C1c2cccnc2C(Nc2ccc(F)c(Cl)c2)N1Cc1cccs1 (centres undefined) | 3.8% | -9.7% | 50.1µM* | 17.4% | ?
Cc1cccc(OCc2n[nH]c(=S)n2-c2ccccc2)c1 | -16.3% | ? | / | 6.9% | ?
O=C(Nc1ccccc1C(=O)NCCCn1ccnc1)c1ccccc1 | -0.1% | -23.4% | -16.3% | 44.1% | -4.5%
COc1ccccc1C(=O)Oc1c(Sc2ccccc2)c(C)nn1-c1ccccc1 | 19.1% | 28.3% | -27.7%[59 µM] | 91.0% | 26.2%
CC1(c2ccc(Cl)cc2)NC(=O)N(CC(=O)NCCC2=CCCCC2)C1=O (centres undefined) | -3.1% | 2.0% | 0.891µM* | 53.6% | -0.2%
COc1ccc(C(=O)CSc2nnc(CN3CCCCC3)n2-c2ccc(F)cc2)cc1 | 0.3% | -25.5% | ? | 14.5% | -30.5%
CSc1ccc(CNc2cccc3ccccc23)cc1 | 26.5% | -34.8% | ? | -14.0% | -36.8%
O=C(CCn1cnc(-c2ccccc2)c1-c1ccccc1)N/N=C/c1ccccc1O | 17.7% | 25.1µM* | 44.7µM* | ? | ?
O=C1N(C2CCCC2)C[C@@H]2C[C@@H](c3cccn3-c3ccccn3)N3CCC[C@@]123 | 13.0% | -10.5% | -33.5% | 27.4% | -1.2%
O=C(Nc1nnc(S(=O)(=O)N2CCN(c3ccc(F)cc3)CC2)s1)c1ccco1 | -6.7% | ? | 44.7µM* | 23.5% | ?
